In all, about 2,100 compounds went through this assay and about 480 (23%) were called active. Inconclusive results (about 5%) are left out.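 Rule for the calls: active = fitted curve reaches 40% activation at or below the top valid concentration, in every replicate test; inconclusive = replicate tests disagree on the call; inactive = the rest, including activity in the opposite direction.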 Only a sample is shown. Potency and affinity values are given separately.
Experiment: activators raising PGC1a acetylation in cells, dose response, cell-based, cherry-picked samples, set 6 (AID 720513);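 note: cells made to overexpress flag tagged PGC1a plus GCN5 acetyltransferase by viral infection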
Details: U2OS PGC1a acetylation AlphaLISA, overnight, 0 = neutral, -100 = inhibitor control; series mostly up to 19.5 µM; activation (acetylation increase): at the top concentration

Activation (acetylation increase), inactive:
Cc1ccc(Sc2ncnc3onc(C)c23)c(C)c1 23.8%
Cc1ccccc1CS(=O)(=O)c1nnc([C@H](CC(C)C)NC(=O)OC(C)(C)C)o1 -78.1%
Cc1ccc(CN2CC(C(=O)N3CCN(S(=O)(=O)c4cccc(F)c4)CC3)CC2=O)cc1 (configuration not stated) -5.88%
COc1ccc(S(=O)(=O)N2CCC(C(=O)N3CCC(C(N)=O)CC3)CC2)cc1Cl 19.4%
CC(C)CC#Cc1ccc2c(c1)O[C@H](CN(C)C(=O)Cc1ccccc1)[C@H](C)CN([C@H](C)CO)S2(=O)=O 20.7%
COCCn1c(C)c(C)c2c(NCCc3ccccc3)ncnc21 11.3%
O=CNCCc1nc2ccccc2n1CCc1ccccc1 15.8%
CN1CCN(C2=C(Cl)C(=O)N(CCc3ccccc3)C2=O)CC1 -19.5%
COCCNC(=O)CSc1nc2c(n1-c1ccccc1)CCCC2 0.562%
C[C@@H]1CN([C@H](C)CO)C(=O)c2cccc(NC(=O)C3CCCCC3)c2O[C@@H]1CN(C)CC1CCCCC1 15.4%
CCOC(=O)c1ccc(-c2c(-c3cc(OC)c(OC)c(OC)c3)noc2C)cc1F 1.34%
O=C(C[C@@H]1C=C[C@@H](NC(=O)Nc2ccc(F)cc2)[C@@H](CO)O1)NCCN1CCCC1 24%
CC(C)c1nc2sc3c(NCc4ccco4)ncnc3c2c2c1COC(C)(C)C2 31.6%
Cc1cccc(-c2ccc(C3[C@@H]4CN(C(=O)Nc5ccc(C(F)(F)F)cc5)C[C@H]3N4)cc2)c1 (some centres not stated) -88.7% [at 21 µM]
COc1cccc(-n2c(Cc3cc(=O)[nH]c(=O)[nH]3)nnc2SCc2cccc(C(F)(F)F)c2)c1 7.56%
O=C(Nc1ccc(F)cc1)c1sc2cc(C(F)(F)F)cnc2c1-c1cccs1 27.7%
COc1ccc(N(Cc2cc3cc(OC)ccc3[nH]c2=O)S(C)(=O)=O)cc1 -12.8%
COc1ccc(Oc2c(Cl)cnn(-c3ccccc3)c2=O)cc1 -37.8%
O=C(Nc1ccccc1)Nc1cc(Cl)cc(Cl)c1 -60.1%
C[C@H](CO)N1C[C@H](C)[C@@H](CN(C)C(=O)Nc2ccc(F)cc2)Oc2ncc(C#CC3CC3)cc2C1=O 23.6%
O=C(c1ccco1)N1CCN(c2ncnc3scc(-c4cccs4)c23)CC1 -40.8%
COc1ccc(C2CC(c3cccs3)=NN2c2nc(C)c(C(C)=O)s2)cc1OC (configuration not stated) 28.7%
CCOC(=O)C1CCN(C(=O)CSc2ccc(Br)cc2)CC1 15.1%
COc1ccccc1Oc1ccc2c(c1)C(=O)N(c1ccc(C)cc1)C2=O -5.16%
O=C(O)c1cc(N2CCCCC2)ccn1 4.78%
N#Cc1sc2nccc(Nc3ccccc3)c2c1N -14.5%
c1ccc(N2CCN(C3CC4CCC3C4)CC2)cc1 (configuration not stated) 8.45%
COc1ccc(C(=O)Nc2ccc(S(=O)(=O)Nc3cc(C)nc(C)n3)cc2)cc1 -8.33%
Cc1ccc(OC[C@H](O)[C@H](C)NC(C)C)c2c1CCC2 6.66%
CN(C)c1ccc(Sc2ccc3nc(N)nc(N)c3c2)cc1 64.2%
O=C(Nc1cccc(F)c1)N1CC(=O)N2[C@@H](CO)[C@@H](c3ccc(C#Cc4cccnc4)cc3)[C@@H]2C1 -25.7%
CCCCCSc1nnc(C)c(=O)[nH]1 20%
O=C(CC1CC1)N[C@H]1CC[C@@H](CCNS(=O)(=O)c2ccc(Cl)cc2)O[C@@H]1CO -6.68%
CCOC(=O)NC(=O)CSc1nnnn1-c1ccc(C)cc1 16.1%
CCOC(=O)c1c(-c2ccco2)csc1NC(=O)COC(=O)c1cnccn1 3.51%
O=C(C[C@H]1CC[C@H](NC(=O)C2CCC2)[C@@H](CO)O1)NCC1CC1 31.1%
O=C(Nc1ccc(F)cc1)N1CCCCN2[C@H](CO)[C@@H](c3ccc(C#Cc4ccccc4)cc3)[C@H]2C1 -24.8%
Cc1ccccc1-c1ccc(C2[C@@H]3CN(C(=O)Nc4cccc(F)c4)C[C@H]2N3)cc1 (some centres not stated) -97.6%
COCCN(C(=O)CSc1nn(-c2ccc(F)cc2)c(=S)s1)c1c(N)n(CC(C)C)c(=O)[nH]c1=O 4.95%
COc1ccccc1CNS(=O)(=O)c1cc(C)ccc1OC 35.1%
C[C@@H]1CN([C@@H](C)CO)C(=O)CCCn2nncc2CO[C@H]1CN(C)Cc1ccc(O)cc1 5.72%
CCOc1ccc(N(CC(=O)Nc2ccccc2OC)S(=O)(=O)c2ccccc2)cc1 -19.4%
C[C@@H]1CCCCO[C@H](CN(C)Cc2ccc3c(c2)OCO3)[C@@H](C)CN([C@@H](C)CO)C(=O)c2cc(NC(=O)Nc3ccc(C(F)(F)F)cc3)ccc2O1 -94.8%
CC(=O)c1cccc(-c2ccnc3c2CC(C(=O)NCC2CC2)O3)c1 (configuration not stated) 19.7%
CC(=O)c1cccc(-c2ccnc3c2CC(C(=O)Nc2ccc4c(c2)OCO4)O3)c1 (configuration not stated) 20.9%
O=C(CSc1nnc(-c2ccncc2)n1-c1ccc(Cl)cc1)NCc1cccs1 25.8%
O=C(NCc1ccccc1)C1Cc2c(-c3ccc4c(c3)OCO4)ccnc2O1 (configuration not stated) 55.9%
COc1ccc(-c2[nH]ncc2-c2ccc3c(c2)OCCO3)c(O)c1 -17.4%
Cn1nc(C(=O)N2CCCCC2)c2c1-c1ccccc1S(=O)(=O)C2 13.5%
CC(C)(C)c1ccc(-n2nc(C#N)c(Cl)cc2=O)cc1 -111%
Cc1cc(-c2c(C)[nH]n(-c3ccc(Cl)cc3)c2=O)n(-c2ccccc2)n1 21.5%
COc1ccc(CN(C)C[C@@H]2OCCCC[C@@H](C)Oc3ccc(NS(C)(=O)=O)cc3C(=O)N([C@H](C)CO)C[C@@H]2C)cc1 15.2% [at 21 µM]
CC(C)(C)NS(=O)(=O)c1ccc(-c2csnn2)s1 -32.1%
CC(C)CC#Cc1ccc2c(c1)O[C@H](CN(C)C)[C@@H](C)CN([C@H](C)CO)S2(=O)=O 23.4%
CCC1(CC)Cc2ccccc2-c2nc(CN(C)C)[nH]c(=O)c21 -10.6%
CC(=O)c1ccc(N2CCN(S(=O)(=O)c3csc(C(N)=O)c3)CC2)cc1 22.3%
COc1cc(C(C)=O)ccc1OCC(O)CN1CCN(c2ccc(C)c(C)c2)CC1 (configuration not stated) 15.2%
COc1ccc(-c2cnc3c(c2)C(=O)N([C@H](C)CO)C[C@H](C)[C@@H](CN(C)C(=O)C2CC2)O3)cc1 -29.3%
C[C@@H]1CN([C@H](C)CO)C(=O)c2cc(-c3ccccc3)cnc2O[C@@H]1CN(C)C(=O)Cc1ccccc1 11.2%
C[C@@H]1CN([C@H](C)CO)C(=O)CCCn2cc(nn2)CO[C@@H]1CN(C)C(=O)OCc1ccccc1 0.754%
COc1ccc(-c2cnc3c(c2)C(=O)N([C@H](C)CO)C[C@H](C)[C@@H](CN(C)C(=O)C2CCC2)O3)cc1 -32%
COc1ccc(CN(C)C[C@H]2Oc3ccc(NC(=O)Cc4cn(C)c5ccccc45)cc3CC(=O)N([C@@H](C)CO)C[C@@H]2C)cc1 6.37%
CCCCC(C(=O)O)C(C)CC(=O)Nc1nncs1 (configuration not stated) 9.62%
C[C@@H]1CN([C@@H](C)CO)C(=O)c2cc(C3=CCCC3)cnc2O[C@H]1CN(C)C(=O)Nc1cccc(F)c1 29%
CCOc1ccc(CN2CCNC(=O)C2CC(=O)NCc2ccccn2)cc1 (configuration not stated) 10.1%
CSCCC(NC(=O)OC(C)(C)C)C(=O)Oc1ccc2c(=O)c(-c3ccc4c(c3)OCCO4)coc2c1 (configuration not stated) -26.8%
O=C(C1CCCO1)N1CCN(Cc2c(O)ccc3ccccc23)CC1 (configuration not stated) 12.8%
C[C@@H]1CCCCO[C@H](CN(C)Cc2ccc(C(F)(F)F)cc2)[C@H](C)CN([C@@H](C)CO)C(=O)c2cc(NC(=O)NC3CCCCC3)ccc2O1 28%
COc1ccc(CN(Cc2cccn2C)S(=O)(=O)c2ccccc2)cc1 30.6%
COc1cccc(-c2noc(C3CCCN(C(=O)Cc4ccccc4)C3)n2)c1 (configuration not stated) 29.8%
C[C@H]1CN([C@@H](C)CO)S(=O)(=O)c2ccc(Br)cc2O[C@H]1CN(C)S(C)(=O)=O 2.73%
C[C@H](CO)N1C[C@H](C)[C@H](CN(C)Cc2ccccc2)Oc2cc(Br)ccc2S1(=O)=O -7.01%
COc1ccccc1C(NC(C)=O)c1cc(Cl)c2cccnc2c1O (configuration not stated) 10.3%
Cc1ccc(CN(C(=O)Cn2nnc3ccccc32)C(C(=O)NCc2ccco2)c2cccs2)cc1 (configuration not stated) -24.9%
CC(c1ccco1)N(C(=O)c1cc(Cl)cc(Cl)c1)c1ccccn1 (configuration not stated) 27.1%
CC(=O)c1cccc(-c2ccnc3c2CC(C(=O)NCc2ccco2)O3)c1 (configuration not stated) 4.41%
C[C@H](CO)N1C[C@H](C)[C@H](CN(C)S(=O)(=O)c2cn(C)cn2)OCCCC[C@H](C)Oc2ccc(NC(=O)Nc3cccc4ccccc34)cc2C1=O -7.46%
Clc1ccc(C(c2ccccc2Cl)C(Cl)Cl)cc1 (configuration not stated) 6.49%
CC(C)Cc1nn2c(=O)cc(O)nc2s1 16.5%
Cc1ccc(S(=O)(=O)C(NC(=O)c2ccccc2)=C(Cl)Cl)cc1 32.9% [at 10 µM]
Cc1ccc(C(CC(=O)O)NC(=O)CCNC(=O)c2ccco2)cc1 (configuration not stated) 29.7%
Cc1cc(OCC(=O)O/N=C(\N)c2ccccc2)cc(C)c1Cl 4.64%
CC(C)CC#Cc1ccc2c(c1)O[C@H](CN(C)Cc1ccccc1)[C@@H](C)CN([C@H](C)CO)S2(=O)=O -68.5%
COc1cc(-c2cnc3c(NC=O)cc(-c4ccccc4)cn23)cc(OC)c1OC -13.1%
COc1cc(-c2cnc3c(NC=O)cc(-c4ccccc4Cl)cn23)cc(OC)c1OC 6.09%
O=C(O)c1cccc(N2C(=O)CSC2c2c(F)cccc2Cl)c1 (configuration not stated) 15.6%
Cc1cc(C)c(NC(=O)c2ccc(S(=O)(=O)N(C)C)cc2)c(C)n1 -8.4%
OC[C@@H]1CN(Cc2ccccc2)C[C@H](n2cnc3c(NCc4ccco4)ncnc32)O1 -12.2%
CN(C)c1ncnc2c1ncn2C1OC(CO)C(O)C1O (configuration not stated) -12.4%
CS(=O)(=O)N1CCCC(C(=O)NCc2ccccn2)C1 (configuration not stated) 0.592%
COc1ccc(CN(C)C[C@@H]2OCCCC[C@H](C)Oc3ccc(NS(C)(=O)=O)cc3C(=O)N([C@@H](C)CO)C[C@@H]2C)cc1 7.45%

outcome, inactive:
Cc1ccc(-c2ccc(C3[C@@H]4CN(C(=O)Nc5ccc(C(F)(F)F)cc5)C[C@H]3N4)cc2)cc1 (some centres not stated)
